{"source": "PubChem BioAssay", "note": "The source made the active and inactive calls.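 How the source made its calls: active means GFP response below 50% of the DMSO control; inconclusive means fewer than 70 events counted for a yeast strain; inactive means the rest.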"}
{"assay": "RPL19A-GFP modulators, yeast TOR pathway, confirmation, cell-based, S. cerevisiae, flow cytometry, cherry picks, mother/daughter gates (AID 2270)", "conditions": "S. cerevisiae RPL19A-GFP strain, 3 h, at 10 µM, stronger effect = lower value, 100 = same GFP as DMSO wells"}
{"smiles": "O=C1NC(=S)N(c2ccccc2)C(=O)/C1=C/c1ccco1", "GFP response vs DMSO": "98.8% (inactive)"}
{"smiles": "O=C1NC(=O)N(Cc2ccco2)C(=O)/C1=C/c1ccc(-c2cccc([N+](=O)[O-])c2)o1", "GFP response vs DMSO": "102% (inactive)"}
{"smiles": "CC1(C)OC(c2ccccc2)=C/C(=C/C=C2C(=O)NC(=S)NC2=O)O1", "GFP response vs DMSO": "97.8% (inactive)"}
{"smiles": "O=C1NC(=O)N(CCc2ccc(F)cc2)C(=O)/C1=C/c1cccs1", "GFP response vs DMSO": "97% (inactive)"}
{"smiles": "C[C@]12CCC(=O)C(O)=C1CC[C@@H]1[C@@H]2CC[C@]2(C)C(=O)CC[C@@H]12", "GFP response vs DMSO": "99.3% (inactive)"}
{"smiles": "CN1CCN(c2ccc([N+](=O)[O-])c(Sc3ccccn3)c2)CC1", "GFP response vs DMSO": "98.4% (inactive)"}
{"smiles": "O=C1/C(=C\\c2ccc(Cl)c(Cl)c2)N2CCC1CC2", "GFP response vs DMSO": "102% (inactive)"}
{"smiles": "CCC(C)N1C(=O)/C(=C\\c2cnc(N(C)C)nc2)C(=O)NC1=S", "note": "(stereo unspecified)", "GFP response vs DMSO": "104% (inactive)"}
{"smiles": "Nc1ccc2ccc3cccc[n+]3c2c1", "GFP response vs DMSO": "111% (inactive)"}
{"assay": "RPL19A-GFP modulators, yeast TOR pathway, confirmation, cell-based, S. cerevisiae, flow cytometry, cherry picks, mother/daughter gates (AID 2270)", "conditions": "S. cerevisiae RPL19A-GFP strain, 3 h, measured here: daughter cell gate, at 10 µM, stronger effect = lower value, 100 = same GFP as DMSO wells", "units": {"GFP response vs DMSO": "%"}}
{"smiles": "O=C1NC(=O)N(Cc2ccco2)C(=O)/C1=C/c1ccc(-c2cccc([N+](=O)[O-])c2)o1", "GFP response vs DMSO": 102}
{"smiles": "CC1(C)OC(c2ccccc2)=C/C(=C/C=C2C(=O)NC(=S)NC2=O)O1", "GFP response vs DMSO": 99.3}
{"smiles": "O=C1NC(=O)N(CCc2ccc(F)cc2)C(=O)/C1=C/c1cccs1", "GFP response vs DMSO": 95}
{"smiles": "C[C@]12CCC(=O)C(O)=C1CC[C@@H]1[C@@H]2CC[C@]2(C)C(=O)CC[C@@H]12", "GFP response vs DMSO": 97.5}
{"smiles": "CN1CCN(c2ccc([N+](=O)[O-])c(Sc3ccccn3)c2)CC1", "GFP response vs DMSO": 98.9}
{"smiles": "O=C1/C(=C\\c2ccc(Cl)c(Cl)c2)N2CCC1CC2", "GFP response vs DMSO": 101}
{"smiles": "CCC(C)N1C(=O)/C(=C\\c2cnc(N(C)C)nc2)C(=O)NC1=S", "note": "(stereo unspecified)", "GFP response vs DMSO": 98.4}
{"smiles": "Nc1ccc2ccc3cccc[n+]3c2c1", "GFP response vs DMSO": 110}
{"assay": "RPL19A-GFP modulators, yeast TOR pathway, confirmation, cell-based, S. cerevisiae, flow cytometry, cherry picks, mother/daughter gates (AID 2270)", "conditions": "S. cerevisiae RPL19A-GFP strain, 3 h, measured here: mother cell gate, at 10 µM, stronger effect = lower value, 100 = same GFP as DMSO wells", "units": {"GFP response vs DMSO": "%"}}
{"smiles": "O=C1NC(=S)N(c2ccccc2)C(=O)/C1=C/c1ccco1", "GFP response vs DMSO": 91.4}
{"smiles": "O=C1NC(=O)N(Cc2ccco2)C(=O)/C1=C/c1ccc(-c2cccc([N+](=O)[O-])c2)o1", "GFP response vs DMSO": 96.7}
{"smiles": "CC1(C)OC(c2ccccc2)=C/C(=C/C=C2C(=O)NC(=S)NC2=O)O1", "GFP response vs DMSO": 98.5}
{"smiles": "O=C1NC(=O)N(CCc2ccc(F)cc2)C(=O)/C1=C/c1cccs1", "GFP response vs DMSO": 94.1}
{"smiles": "C[C@]12CCC(=O)C(O)=C1CC[C@@H]1[C@@H]2CC[C@]2(C)C(=O)CC[C@@H]12", "GFP response vs DMSO": 99.2}
{"smiles": "CN1CCN(c2ccc([N+](=O)[O-])c(Sc3ccccn3)c2)CC1", "GFP response vs DMSO": 99.5}
{"smiles": "O=C1/C(=C\\c2ccc(Cl)c(Cl)c2)N2CCC1CC2", "GFP response vs DMSO": 99.1}
{"smiles": "CCC(C)N1C(=O)/C(=C\\c2cnc(N(C)C)nc2)C(=O)NC1=S", "note": "(stereo unspecified)", "GFP response vs DMSO": 93.8}
{"smiles": "Nc1ccc2ccc3cccc[n+]3c2c1", "GFP response vs DMSO": 110}
